Compounds with a hit are over-represented: about 4% of the library has one in this group of screens.
p53null 32C kill: p53 null cell cytotoxicity, permissive temperature; Potency, µM (titrated, usually from 46.1 µM), usual class: cytotoxic; H1299-neo p53 null cells, ATP luminescence, 24 h, 32C; AID 903; 55,000 tested, 0.62% active; further: nearly all actives have a fitted effect of over 55% in size
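H1299-neo (p53 null) cells, 600/well, treated 24 h at 32C with compound up to 46 uM; ATPlite luminescence viability, normalized to DMSO and 100 uM tamoxifen; AC50 by Hill fit.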
OvCa metastasis: ovarian cancer metastasis inhibition, 3D TME model; SKOV3ip1-GFP adhesion/invasion on 3D omental model, fluorescence; Potency, µM (highest dose often 45.8 µM), actives largely listed as inhibitors; 46,000 tested, 0.1% active; AID 1963576; further: nearly all actives have a fitted effect of over 65% in size
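Primary human omental fibroblast/mesothelial 3D culture pre-formed 48 h. SKOV3ip1-GFP cells added with compounds (0.36-46 umol/L), incubated 2 h RT/16 h 37 C, fixed; GFP cells quantified at 488/509 nm.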
NTMT1 inh: NTMT1 methyltransferase inhibition; Q9BV86; NTMT1 MTase-Glo SAH luminescence, purified enzyme; Potency, µM (doses to about 114 µM), most hits filed as inhibitors; 59,000 tested, 2.5% active; AID 1645870; further: nearly all actives have a fitted effect of over 65% in size
Sfp PPTase inh: inhibits purified B. subtilis Sfp PPTase | shares compounds with NTMT1 inh | purified Sfp PPTase enzyme activity, qHTS | Potency, µM (titrated, usually from 114 µM), usual class: inhibitors | 230 tested, 78% active | AID 540350
Bsub HM489 growth: reduces growth of B. subtilis HM489 strain; Potency, µM (series often up to 114 µM), usual class: inhibitors; B. subtilis HM489 (acpS-) growth, BacTiter-Glo, 5 h; shares compounds with NTMT1 inh; 220 tested, 50% active
Sfp gel opt: Sfp PPTase inhibition, gel-based detection | shares compounds with NTMT1 inh | purified Sfp PPTase, gel-based product detection | 220 tested, 54% active | Potency, µM (doses to about 250 µM), actives largely listed as inhibitors
Sfp inh SAR2: inhibitors of Bacillus subtilis Sfp PPTase, SAR round 2. Potency, µM (highest dose often 57.1 µM), hits mostly inhibitors. 230 tested, 87% active. purified Sfp enzyme, PPTase activity, qHTS. shares compounds with NTMT1 inh. AID 602370
hGST A1-1 inh: counter-screen for Sfp PPTase inhibitors: hGST A1-1 inhibition. shares compounds with NTMT1 inh. hGST A1-1 enzyme activity counter-screen, qHTS. Potency, µM (doses to about 114 µM), actives largely listed as inhibitors. 55 tested, under 10 active
HSD17B4 inh: counter-screen for HPGD inhibitors: human HSD17B4 inhibition; AID 743187; Potency, µM (series often up to 57.1 µM), actives largely listed as inhibitors; purified HSD17B4, estradiol/NAD+, NADH fluorescence; 230 tested, 10% active; shares compounds with NTMT1 inh
ALDH1A1 counter: ALDH1A1 (human) inhibition, HPGD counter-screen. shares compounds with NTMT1 inh. recombinant ALDH1A1, NADH fluorescence, propionaldehyde/NAD+. Potency, µM (series often up to 57.1 µM), usual class: inhibitors. 230 tested, 93% active
NNMT inh: counter-screen for NTMT1 inhibitors: human NNMT inhibition | shares compounds with NTMT1 inh | NNMT MTase-Glo luminescence, SAH detection | Potency, µM (highest dose often 57.1 µM), hits mostly inhibitors | 120 tested, 10% active | AID 1645878
Target sequence (P40261 whole entry, looked up): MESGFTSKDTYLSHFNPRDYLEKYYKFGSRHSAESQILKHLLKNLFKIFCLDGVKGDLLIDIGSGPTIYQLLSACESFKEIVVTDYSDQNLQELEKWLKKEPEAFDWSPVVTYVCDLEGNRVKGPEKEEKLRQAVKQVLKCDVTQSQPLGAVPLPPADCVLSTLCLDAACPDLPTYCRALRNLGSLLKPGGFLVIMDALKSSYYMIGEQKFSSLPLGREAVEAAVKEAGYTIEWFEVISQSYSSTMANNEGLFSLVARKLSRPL
A number is an active result; – = inactive; ? = inconclusive; · = no result shown; [ ] = remark or other dose. The call rests on the fitted dose curve; in most records, active means well fitted curve in the direction sought with a large enough effect; inconclusive means small, poorly fitted or top-dose-only effect, or another doubt; inactive means no such curve, though single readings can be large; an effect the other way counts as inactive or inconclusive.

SMILES | p53null 32C kill | OvCa metastasis | NTMT1 inh | Sfp inh SAR2 | others
COc1cc2c(Nc3cc(F)c(Cl)c(Cl)c3)ncnc2cc1OCC1CCCN(C)CCC1 | · | · | 35µM | · | NNMT inh=?
Cc1cc(C)nc(NC(=S)N2CCN(c3nccc(C(F)(F)F)n3)CC2)c1 | · | · | ? | 1.1µM | Sfp PPTase inh=2.1µM;Bsub HM489 growth=?;Sfp gel opt=3.2µM;HSD17B4 inh=?;ALDH1A1 counter=17µM
CSC(Cc1ccc(Cl)cc1)C(=O)Nc1ccc(Cl)cc1C(=O)O (stereo unspecified) | · | · | – | – | hGST A1-1 inh=?;HSD17B4 inh=?;ALDH1A1 counter=24µM
Cc1cc(C)nc(NC(=S)N2CCN(c3cc(F)cc(F)c3)CC2)c1 | · | · | · | 1.3µM | Sfp PPTase inh=6.6µM;Bsub HM489 growth=37µM;Sfp gel opt=10µM
CCCNC(=O)Nc1ccc(Oc2ncnc3cc(OC)c(OC)cc23)cc1Cl | · | – | – | ·
Cc1cc(C)nc(NC(=S)N2CCN(c3cc(C#N)cc(C#N)c3)CC2)c1 | · | · | ? | 0.65µM | Sfp PPTase inh=2.4µM;Bsub HM489 growth=–;Sfp gel opt=–;HSD17B4 inh=–;ALDH1A1 counter=17µM
COc1c(C)c(C(=O)c2ccc(N)c(C(=O)O)c2)n2ccccc12 | · | · | – | · | NNMT inh=–
COC(=O)N/N=C/c1c(C)c(C(=O)c2ccc(F)cc2)n2ccccc12 | – | · | · | ·
CCN(CCN(C)C)C(=O)CNCc1cc(C(N)=O)ccn1 | · | · | – | ·
CC1(C)CC[C@]2(C(=O)O)CC[C@]3(C)C(=CCC4[C@@]5(C)CC[C@H](O[C@H]6O[C@H](C(=O)O)[C@@H](O)[C@H](O[C@@H]7O[C@H](CO)[C@H](O)[C@H](O)[C@H]7O)[C@H]6O)C(C)(C)C5CC[C@]43C)[C@@H]2C1 (stereo partly specified) | · | · | –[12.6 µM] | ·
CC(C)c1cccc(C(C)C)c1NC(=O)Nc1ccc(Sc2ccc([N+](=O)[O-])cc2)cc1 | · | · | – | ·
C=Cc1cc2oc(-c3ccc(O)c(F)c3)nc2cc1O | · | · | 28µM | · | NNMT inh=?
COc1c(C(C)C)c(O)c(O)c2c1C(OC)[C@H]1OC(=O)[C@@]23CCCC(C)(C)[C@H]13 (stereo partly specified) | · | · | – | · | NNMT inh=–
CC(Cc1ccccc1)C(=O)Nc1ccc(Cl)cc1C(=O)O (stereo unspecified) | · | · | – | – | hGST A1-1 inh=?;HSD17B4 inh=24µM;ALDH1A1 counter=24µM
CC(CO)C1CCC2(C)CC3C(CO)CC(O)C3C(C)(O)C/C=C/12 (stereo unspecified) | · | · | – | ·
C=C1C(=O)OC2/C=C(\C)CC/C=C(\C=O)C(OC)C(OC(=O)C(C)CC)C12 (stereo unspecified) | · | · | – | ·
CC(CCc1ccccc1)NC(=O)c1ccc(NC(=O)c2ccc(Cl)cc2Cl)cc1 (stereo unspecified) | – | · | · | ·
